Here are results for 40 molecules from PubChem BioAssay (NCATS).

Results filed as inconclusive are left out. The source made the active and inactive calls. The call rests on the fitted dose curve; in most records, active means well fitted inhibition curve with a large enough effect; inconclusive means small, poorly fitted or top-dose-only effect; inactive means no such curve, though single readings can be large or run the other way.
Potency means the concentration at half of the fitted maximal effect.

A short description of the assay: qHTS Screen of the MIPE 4.0 Collection Against Ewings Sarcoma (EW8) (AID 1259255). Further: nearly all actives have a fitted effect of over 35% in size. As to conditions: EW8 Ewing sarcoma viability, CellTiter-Glo, 48 h; series mostly up to 45.8 µM. From the text: There is a large unmet medical need for treatments for Ewing sarcoma, a pediatric sarcoma. We sought to identify compounds that inhibited Ewing sarcoma cells in vitro with the goal to then test promising drugs in two drug combinations in vitro to look for synergistic drug combinations. Promising combinations would then proceed to additional validation, including in vivo testing.
Using the NCATS developed oncology compound library called the Mechanism of Interrogation Plate (MIPE), four Ewing sarcoma cell lines were evaluated (TC32, TC71, RDES, EW8). Compounds, in a 12-point titration series, were incubated with cells for 48 hours and the read out was cell viability (CellTiter-Glo from Promega). These initial experiments were used to select appropriate concentrations of each single agent for subsequent two-drug matrix combinations such that the concentrations in the matrices would span both activity and non-activity.
Cells, in the log phase of growth, were seeded in 5 uL of RPMI plus 5% FBS, […] L-glutamine, 100 U/ml penicillin and 100 ug/ml streptomycin into 1536-well solid-bottom white tissue culture treated Greiner Bio One Plates (789173-F) using a MultiDrop Combi (Thermofisher Scientific) dispenser and a small sterile cassette. One column was media alone to be used as a :"no cells" control. The plates were then covered with sterilized stainless steel gasketed lids from Kalypsys. After allowing cells to attach for 4 hours, 23 nL of test compound or control (negative control DMSO and positive control 9.2 uM Bortezomib-final) were added from a 1536-well polypropylene compound source plate to each well using a 1536 head pin tool from Kalypsys. Cells were then incubated for 48 hours at 37C, 95% relative humidity and 5% CO2. After 48 hours, plates were removed from the incubator and 3 uL of CellTiter-Glo (Promega) was added using an Aurora Flying Reagent Dispenser Bioraptor. Plates were incubated at room temperature for 10 minutes prior to reading the luminescence on the Viewlux (PerkinElmer). The relative luciferase units are used to calculate the percent activity using the activity of DMSO in the cells and no cells columns for normalization of no inhibition and full inhibition respectively.
A general note: Quantitative high-throughput screening tests each substance at several concentrations.
`COc1c(C)c2c(c(O)c1CC=C(C)CCC(=O)OCCN1CCOCC1)C(=O)OC2`: the Potency was 1.05 µM (active).

As to `CN(C)c1nc(Cc2ccc(NC(=O)c3ccc(C(F)(F)F)cc3)cc2)nc(N(C)C)c1CC(=O)O`, the Potency entry is “inactive”.

With `COc1ccc2ccc(=O)oc2c1CC=C(C)C`, the Potency is 7.43 µM (active).

In the case of `CNC(=O)[C@H](Cc1ccccc1)NC(=O)[C@H](CC(C)C)[C@H](CSc1cccs1)C(=O)NO`, the Potency entry is “inactive”.

As for `Cc1ccc(C(=O)N(CCCN)[C@@H](c2oc3cc(Cl)ccc3c(=O)c2Cc2ccccc2)C(C)C)cc1`, the Potency entry was “inactive”.

As for `CN1[C@H]2CC[C@H]1CC(OC(=O)c1c[nH]c3ccccc13)C2` (stereo not given in full), the Potency was 4.18 µM (active).

`Cc1csc(-c2nnc(Nc3ccc(Oc4ncccc4-c4ccnc(N)n4)cc3)c3ccccc23)c1`: the Potency was 0.0059 µM (active).

Turning to `CN1CCc2c(n(Cc3ccc(C(=O)NO)cc3)c3ccccc23)C1`, the Potency is 16.6 µM (active).

As to `CCCCCCCCCCCCCC(=O)N[C@H](CO)[C@H](O)c1ccc([N+](=O)[O-])cc1`, the Potency result was “inactive”.

`CC(C)c1c(C(=O)Nc2ccccc2)c(-c2ccccc2)c(-c2ccc(F)cc2)n1CC[C@H](O)C[C@@H](O)CC(=O)O`: the Potency was 23.5 µM (active).

As for `COc1cc(C=CC(=O)O)ccc1O`, the Potency result is “inactive”.

Take `O[C@@H](COc1cccc2ncccc12)CN1CCN(C2c3ccccc3[C@@H]3[C@H](c4ccccc42)C3(F)F)CC1` (stereo not given in full): the Potency is 23.5 µM (active).

For `CNC1CCC(N(Cc2cccc(-c3ccncc3)c2)C(=O)c2sc3ccccc3c2Cl)CC1` (stereo not given), the Potency was 23.5 µM (active).

In the case of `COc1cccc(OC)c1-c1cc(C(=O)NC2(C(=O)O)C3CC4CC(C3)CC2C4)nn1-c1ccnc2cc(Cl)ccc12` (stereo not given), the Potency result is “inactive”.

Turning to `C=C1[C@H](n2cnc3c(=O)[nH]c(N)nc32)C[C@H](O)[C@H]1CO`, the Potency is 13.2 µM (active).

For `COc1cc([C@H]2Oc3cc([C@H]4Oc5cc(O)cc(O)c5C(=O)[C@H]4O)ccc3O[C@H]2CO)ccc1O`, the Potency was 9.35 µM (active).

Take `CNc1nc(Nc2ccc(C(=O)N3CCOCC3)cc2OC)ncc1Cl`: the Potency entry is “inactive”.

On to `COC(=O)Nc1ccc(-c2nc(N3CCOCC3)c3cnn(C4CCN(C(=O)OC)CC4)c3n2)cc1`, for which the Potency was 0.148 µM (active).

Regarding `CC(C)C[C@@H](C(=O)N[C@H](C(=O)OC1CCCC1)c1ccccc1)[C@H](O)C(=O)NO`, the Potency was 18.7 µM (active).

On to `COc1cc2c(cc1Cc1cccc(Cl)c1F)c(=O)c(C(=O)O)cn2[C@H](CO)C(C)C`, for which the Potency was 23.5 µM (active).

For the molecule `Cc1ccc2c(c1)C(=O)[C@]1(O)CCN(c3ccccc3)C1=N2`, the Potency was 18.7 µM (active).

`CON(C)C(=O)N1N=C(c2cc(F)ccc2F)S[C@]1(CCCN)c1ccccc1`: the Potency result was “inactive”.

Regarding `N#Cc1c(N(CC(=O)O)CC(=O)O)sc(C(=O)O)c1CC(=O)O`, the Potency entry is “inactive”.

As to `C[C@@H]1O[C@@H](O[C@H]2CC[C@@]3(C)[C@H](CC[C@@H]4[C@H]3C[C@@H](O)[C@]3(C)[C@@H](C5=CC(=O)OC5)CC[C@]43O)C2)C[C@H](O)[C@@H]1O[C@H]1C[C@H](O)[C@H](O[C@H]2C[C@H](O)[C@@H](O)[C@@H](C)O2)[C@H](C)O1` (stereo in doubt), the Potency was 0.215 µM (active).

In the case of `CCN(CC)CCCCNc1nc2cc(Cl)c(Cl)cc2nc1-c1ccc(-c2cccs2)s1`, the Potency is 23.5 µM (active).

For `COC(=O)[C@H](c1ccccc1Cl)N1CCc2sccc2C1`, the Potency result is “inactive”.

As for `C[C@H]1[C@H](O)O[C@@H]2O[C@@]3(C)CC[C@@H]4[C@H](C)CC[C@@H]1[C@@]24OO3`, the Potency is 1.66 µM (active).

On to `CC[C@@H]([C@H](C)O)n1ncn(-c2ccc(N3CCN(c4ccc(OCC5CO[C@@](Cn6cncn6)(c6ccc(F)cc6F)C5)cc4)CC3)cc2)c1=O` (stereo not given in full), for which the Potency entry was “inactive”.

Take `NCC1CCC(C(=O)O)CC1` (stereo not given): the Potency result is “inactive”.

Consider `CCC[C@@H](NC(=O)[C@@H]1[C@H]2CCC[C@@H]2CN1C(=O)[C@@H](NC(=O)[C@@H](NC(=O)c1cnccn1)C1CCCCC1)C(C)(C)C)C(=O)C(=O)NC1CC1`, for which the Potency is 16.6 µM (active).

`O=C(c1ccc(F)c(F)c1Nc1ccc(I)cc1F)N1CC(O)([C@H]2CCCCN2)C1`: the Potency is 23.5 µM (active).

With `O=C1C(CCC(O)c2ccc(F)cc2)C(c2ccc(O)cc2)N1c1ccc(F)cc1` (stereo not given), the Potency entry was “inactive”.

As for `CCC(c1ccc(O)cc1)C(CC)c1ccc(O)cc1` (stereo not given), the Potency is 1.87 µM (active).

As for `NC(=O)c1nnn(Cc2cc(Cl)c(C(=O)c3ccc(Cl)cc3)c(Cl)c2)c1N`, the Potency is 26.4 µM (active).

Turning to `COc1ccc2nc3cc(Cl)ccc3c(Nc3cc(CN4CCCC4)c(O)c(CN4CCCC4)c3)c2n1`, the Potency was 26.4 µM (active).

Turning to `NC(N)=Nc1nc(CSCCC(N)=NS(N)(=O)=O)cs1`, the Potency entry is “inactive”.

For `CC(C)(C)c1[nH]cnc1C=c1[nH]c(=O)c(=Cc2ccccc2)[nH]c1=O`, the Potency result is “inactive”.

Consider `C[C@]12CC[C@@H]3c4ccc(O)cc4CC[C@H]3[C@H]1[C@@H](O)[C@@H](O)[C@H]2O`, for which the Potency result is “inactive”.

In the case of `CCN1CCC(n2cc(CNc3cc(Cl)c4ncc(C#N)c(Nc5ccc(F)c(Cl)c5)c4c3)nn2)CC1`, the Potency was 20.9 µM (active).

Regarding `Cc1cc(OCCCS(C)(=O)=O)cc(C)c1-c1cccc(COc2ccc3c(c2)OC[C@H]3CC(=O)O)c1`, the Potency is 20.9 µM (active).
